The text below walks through data of PubChem BioAssay (NCI).

The panel holds about 83,000 compounds, 20% with a hit somewhere; the sample as a whole holds those more often.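 Activity criterion: percent growth below 10, measured after cells in 96-well plates were exposed to a single compound concentration for 48 hours.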 Unmarked numbers belong to inactive results. The source made the active and inactive calls.

Among the test systems are RPMI-8226 leukemia; OVCAR-8 ovarian; OVCAR-5 ovarian; OVCAR-4 ovarian; SK-OV-3 ovarian; IGROV1 ovarian; OVCAR-3 ovarian; HS 578T breast; NCI/ADR-RES ovarian; T-47D breast; BT-549 breast; MDA-MB-435 melanoma; SW-620 colon; MCF7 breast; HCT-116 colon; HCC-2998 colon; KM12 colon.
Common to all, as to assay: NCI-60 one-dose screen, 48 h (100 = growth as untreated, 0 = no growth, -100 = all killed)
What all share (details): 10 µM

Take `COc1ccc(-c2nc3sccn3c2-c2nc3c([nH]2)C(=O)c2ccccc2C3=O)cc1`: the growth with RPMI-8226 leukemia is 74.7%; in the test with OVCAR-8 ovarian it was 96.2%; in the test on OVCAR-5 ovarian, 89.8%; in the test on OVCAR-4 ovarian, 84.1%; in the test on SK-OV-3 ovarian, 109%; with IGROV1 ovarian, 105%. Moreover, the growth in the test with OVCAR-3 ovarian was 114%; in the test on HS 578T breast, 90.6%; in the test on NCI/ADR-RES ovarian, 86.5%; with T-47D breast, 72%; with BT-549 breast, 112%; in the test with MDA-MB-435 melanoma, 95.9%. Further, the growth is 101% in the test with SW-620 colon; 83.8% in the test with MCF7 breast; 91% in the test on HCT-116 colon; 95.7% with HCC-2998 colon; 103% in the test with KM12 colon.

Take `CCOC(=O)C(=Cc1ccc(Br)cc1)C(=O)OCC`: the growth was -34.3% (active) in the test on RPMI-8226 leukemia; -22.4% (active) with OVCAR-8 ovarian; 5.97% (active) with OVCAR-5 ovarian; 0.0605% (active) with OVCAR-4 ovarian; 34% in the test with SK-OV-3 ovarian; -82.1% (active) in the test on IGROV1 ovarian. Further, the growth in the test with OVCAR-3 ovarian is -35.1% (active); with HS 578T breast it was -16.3% (active); with NCI/ADR-RES ovarian, 10.6%; in the test on T-47D breast, -16.7% (active); in the test with BT-549 breast, -43.3% (active); in the test with MDA-MB-435 melanoma it was -4.37% (active). Also, the growth with SW-620 colon is -71.2% (active); with MCF7 breast it was 0.372% (active); in the test on HCT-116 colon it was -80.4% (active); in the test with HCC-2998 colon, -82.2% (active); with KM12 colon, -25.3% (active).

Turning to `O=C(Nc1cccc(-n2cc(-c3ccncc3)c(-c3cc(O)cc(Cl)c3)n2)c1)Nc1ccc(Cl)c(C(F)(F)F)c1`, the growth is 13.8% in the test with RPMI-8226 leukemia; 3.69% (active) in the test on OVCAR-8 ovarian; 59.3% in the test with OVCAR-5 ovarian; 31.5% with OVCAR-4 ovarian; 63.1% in the test on SK-OV-3 ovarian; 30.6% in the test on IGROV1 ovarian. Further, the growth was 1.88% (active) with OVCAR-3 ovarian; 21.7% with HS 578T breast; 41.5% in the test on NCI/ADR-RES ovarian; 25% in the test on T-47D breast; 47.6% in the test on BT-549 breast; 9.57% (active) in the test on MDA-MB-435 melanoma. The growth in the test with SW-620 colon is -33.6% (active); in the test with MCF7 breast, 13.4%; in the test on HCT-116 colon it was 6.95% (active); in the test on HCC-2998 colon, 34.3%; with KM12 colon it was 15.1%.

On to `O=C(O)CCCCSc1ncnc2nc[nH]c12`, for which the growth is 108% with RPMI-8226 leukemia; 98.3% in the test on OVCAR-8 ovarian; 102% in the test with OVCAR-5 ovarian; 116% in the test with OVCAR-4 ovarian; 92.9% with SK-OV-3 ovarian; 97.5% in the test on IGROV1 ovarian. For the same compound, the growth was 100% in the test with OVCAR-3 ovarian; 122% with HS 578T breast; 107% with NCI/ADR-RES ovarian; 97.2% in the test with T-47D breast; 106% in the test with BT-549 breast; 99.3% in the test with MDA-MB-435 melanoma. Moreover, the growth in the test on SW-620 colon is 109%; with MCF7 breast, 99.2%; with HCT-116 colon it was 103%; with HCC-2998 colon, 108%; in the test with KM12 colon, 102%.

As to `COc1cc(-c2cc(-c3cc4c([nH]c5ccccc54)c(-c4cc(OC)c(OC)c(OC)c4)n3)cc(-c3ccccc3)n2)cc(OC)c1OC`, the growth in the test on RPMI-8226 leukemia is 46%; with OVCAR-8 ovarian it was 70.2%; in the test on OVCAR-5 ovarian it was 88.6%; in the test with OVCAR-4 ovarian it was 58.6%; in the test on SK-OV-3 ovarian, 90.7%; in the test on IGROV1 ovarian, 74.6%. The growth in the test with OVCAR-3 ovarian is 72.3%; in the test with HS 578T breast it was 52.5%; in the test on NCI/ADR-RES ovarian it was 42%; with T-47D breast it was 43.3%; in the test on BT-549 breast it was 66.6%; in the test with MDA-MB-435 melanoma, -1.18% (active). Besides, the growth in the test with SW-620 colon is 41.4%; with MCF7 breast it was 44%; in the test on HCT-116 colon, 57%; in the test with HCC-2998 colon it was 72.8%; with KM12 colon, 60%.

As for `CC(=O)N(C)c1ccc(Nc2ccc(Nc3ccc(N(C)C(C)=O)cc3)c3c2C(=O)c2ccccc2C3=O)cc1`, the growth is 53.5% in the test on RPMI-8226 leukemia; 71.2% in the test with OVCAR-8 ovarian; 97.1% in the test with OVCAR-5 ovarian; 63.7% with OVCAR-4 ovarian; 78.2% in the test with SK-OV-3 ovarian; 32.6% in the test on IGROV1 ovarian. The growth was 78.7% in the test on OVCAR-3 ovarian; 58.3% in the test with HS 578T breast; 86% with NCI/ADR-RES ovarian; 54.7% in the test with T-47D breast; 84.4% with BT-549 breast; 101% in the test with MDA-MB-435 melanoma. Also, the growth with SW-620 colon is 84.1%; with MCF7 breast it was 52%; in the test with HCT-116 colon it was 73.5%; with HCC-2998 colon, 89.6%; in the test with KM12 colon, 71.1%.

With `Cc1ccc(Nc2cc(C)nc(NCCCNc3ccnc4cc(Cl)ccc34)n2)cc1`, the growth with RPMI-8226 leukemia was -63.8% (active); in the test on OVCAR-8 ovarian, -60.7% (active); with OVCAR-5 ovarian it was 1.62% (active); with OVCAR-4 ovarian, -26.1% (active); in the test with SK-OV-3 ovarian, -47.5% (active); in the test on IGROV1 ovarian, 7.69% (active). The growth was -79.9% (active) with OVCAR-3 ovarian; -58.6% (active) in the test with HS 578T breast; -33% (active) in the test with NCI/ADR-RES ovarian; -73% (active) with T-47D breast; -85.5% (active) with BT-549 breast; -90% (active) in the test with MDA-MB-435 melanoma. Moreover, the growth with SW-620 colon was -84.3% (active); with MCF7 breast, -95% (active); in the test with HCT-116 colon, -100% (active); with HCC-2998 colon it was -86.3% (active); in the test on KM12 colon, -49.8% (active).

As for `COc1ccc(Nc2nc3ccc(NC(=O)NC4CCCCC4)cc3[nH]c2=O)cc1`, the growth with RPMI-8226 leukemia is 66.2%; in the test on OVCAR-8 ovarian, 91.4%; in the test with OVCAR-5 ovarian, 104%; in the test with OVCAR-4 ovarian it was 113%; in the test on SK-OV-3 ovarian, 96.1%; in the test on IGROV1 ovarian it was 94.1%. For the same compound, the growth in the test with OVCAR-3 ovarian is 112%; in the test on HS 578T breast, 69.6%; with NCI/ADR-RES ovarian, 103%; with T-47D breast it was 92.8%; with BT-549 breast it was 87.7%; in the test with MDA-MB-435 melanoma, 105%. Also, the growth with SW-620 colon is 108%; in the test with MCF7 breast, 83%; with HCT-116 colon, 102%; with HCC-2998 colon it was 104%; in the test on KM12 colon, 87.1%.

In the case of `COc1ccc(-c2nc3sc(-c4ccccc4)c(-c4ccccc4)n3c2/C=C/C(=O)c2ccccn2)cc1`, the growth in the test with RPMI-8226 leukemia is 45.7%; in the test with OVCAR-8 ovarian it was 67.9%; in the test on OVCAR-5 ovarian, 115%; with OVCAR-4 ovarian, 43.7%; in the test on SK-OV-3 ovarian, 103%; in the test with IGROV1 ovarian, 82.6%. Besides, the growth in the test with OVCAR-3 ovarian was 81.3%; with HS 578T breast it was 80.6%; in the test on NCI/ADR-RES ovarian it was 85.9%; in the test with T-47D breast, 63.9%; in the test on BT-549 breast it was 85.5%; with MDA-MB-435 melanoma, 90.6%. For the same compound, the growth was 91% in the test on SW-620 colon; 62% in the test on MCF7 breast; 67.2% in the test on HCT-116 colon; 90.9% with HCC-2998 colon; 83.6% in the test with KM12 colon.
